The nature of experiment [1]: qHTS assay to identify small molecule agonists of the estrogen receptor alpha (ER-alpha) signaling pathway in the presence of an antagonist - cell viability counter screen (AID 1259386).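 Further: series mostly up to about 92 µM; cells exposed to compounds for 22 h at 37 °C before the viability read; nearly all actives have a fitted effect of over 30% in size.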 In short, it runs like this:
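Read-out: CellTiter-Fluor fluorescence after 1hr reagent incubation, measured in the same wells as the luciferase readout. VM7Luc4E2 cells were exposed to 15 compound concentrations with 10.0nM ICI-182,780 for 22hr at 37C.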
(qHTS replaces the single test concentration by a dilution series.)

The target in experiment [2] is Progesterone receptor (Homo sapiens) (UniProt P06401). The experiment in a line: qHTS assay to identify small molecule agonists of the progesterone receptor (PR) signaling pathway (AID 1346784; calls by dose curve; further: nearly all actives have a fitted effect of over 30% in size). In short, it runs like this:
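Reporter assay, GripTite PR-UAS-bla HEK 293T cells: 16 hr exposure to DMSO-dissolved compounds at 37C, 5% CO2, in steroid-depleted (2% charcoal-stripped FBS) medium; beta-lactamase measured by FRET fluorescence.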

Experiment [3] shares this target. Nature of the experiment: qHTS assay to identify small molecule antagonists of the progesterone receptor (PR) signaling pathway (AID 1346795; active means well fitted inhibition curve with a large enough effect in the signal ratio in the repeat runs, not every such curve was filed as active; the % refers to the signal ratio; further: potency means the concentration at half of the fitted maximal effect). In short, it runs like this:
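Stimulus R5020 at 1 nM final; cells HEK293T PR-UAS-bla; medium with 2% charcoal-stripped FBS; compound exposure 16 hr at 37C, 5% CO2; detection by FRET beta-lactamase substrate, 2 hr, room temperature.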

Experiment [4] is described as follows: qHTS assay to identify small molecule antagonists of the progesterone receptor (PR) signaling pathway - cell viability counter screen (AID 1346798). Further: series mostly up to about 92 µM; nearly all actives have a fitted effect of over 50% in size. In short, it runs like this: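 In the same plates used for the beta-lactamase readout, cell viability of compound- and R5020-treated PR-UAS-bla HEK293T cells (16 hr, 37C) was assessed by CellTiter-Glo luminescence.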

Experiment [5] in a line: qHTS assay to identify small molecule agonists of the progesterone receptor (PR) signaling pathway - cell viability counter screen (AID 1346799; calls by dose curve; further: nearly all actives have a fitted effect of over 45% in size). In short, it runs like this:
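Multiplexed viability read: CellTiter-Glo luminescence, 30 min RT, following LiveBLAzer FRET measurement on PR-UAS-bla HEK293T cells exposed to compounds 16 hr.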

A short description of experiment [6]: qHTS assay to identify small molecule antagonists of the TGF-beta/Smad signaling pathway - cell viability counter screen (AID 1346824). Further: nearly all actives have a fitted effect of over 50% in size. In short, it runs like this: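 Cytotoxicity counter-screen run in the same wells as the beta-lactamase Smad reporter read: CellTiter-Glo luminescence after 30 min at room temperature. HEK 293T SBE-bla cells had 5 hr compound exposure at 37 C with TGF-beta1 (0.25 ng/mL stock).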

A short description of experiment [7]: qHTS assay to identify small molecule agonists of the TGF-beta/Smad signaling pathway - cell viability counter screen (AID 1346829). Further: top concentration of the series differs between compounds; nearly all actives have a fitted effect of over 45% in size. In short, it runs like this: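 CellTiter-Glo luminescence readout; SBE-bla HEK 293T cells, overnight plating, compound 5 hr at 37 C/5% CO2, then bla substrate 2 hr RT, then CellTiter-Glo 30 min RT.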
Experiment [8] in a line: qHTS assay to identify small molecule agonists of the TGF-beta/Smad signaling pathway (AID 1346859; active means well fitted activation curve with a large enough effect in the signal ratio in the repeat runs, not every such curve was filed as active; the % refers to the signal ratio; further: series mostly up to about 77 µM). In short, it runs like this:
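Screening used HEK 293T SBE-bla cells at 4,000/well. Test agents: 5 hr, 37 C. Detection: FRET substrate, 2 hr RT, then excitation 405 nm with emissions at 460 and 530 nm.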

Experiment [9] concerns the target Thyrotropin-releasing hormone receptor (Homo sapiens) (UniProt P34981). Nature of the experiment: qHTS assay to identify small molecule antagonists of the thyrotropin-releasing hormone receptor (TRHR) signaling pathway (AID 1346877; active means well fitted inhibition curve with a large enough effect in the repeat runs, not every such curve was filed as active; further: potency means the concentration at half of the fitted maximal effect). In short, it runs like this: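 HEK293/TRHR cells, 18 h, 37 °C; Ca2+ dye 2 h; cpd 5 min RT; TRH 1 nM final; fluorescence read 3 min, 1 s intervals; 15 concs, triplicate.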

Experiment [10] shares this target. The experiment in a line: qHTS assay to identify small molecule agonists of the thyrotropin-releasing hormone receptor (TRHR) signaling pathway (AID 1346891; calls by dose curve; further: series mostly up to about 58 µM). In short, it runs like this:
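Readout was intracellular calcium fluorescence in TRHR-Hek293 cells. Cells were incubated 18 h, dye-loaded 2 h at 37 °C, and treated with compound in agonist mode.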

A short description of experiment [11]: Human pregnane X receptor (PXR) small molecule agonists, qHTS cell viability counter screen (AID 1346977). Further: nearly all actives have a fitted effect of over 50% in size. Further: potency means the concentration at half of the fitted maximal effect. In short, it runs like this: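 In each well, the PXR reporter HepG2 line was checked for viability: CellTiter-Fluor reagent added 23hr post-dosing, fluorescence read after 1hr incubation at 37C.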
Experiment [12] in a line: Caspase-3/7 induction in HepG2 cells by small molecules, qHTS assay (AID 1346978). Further: nearly all actives have a fitted effect of over 15% in size. In short, it runs like this: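 Caspase-3/7 induction was measured by Caspase-Glo 3/7 luminescence (30 min, room temperature) after a 17 hr compound exposure of wild-type HepG2 cells seeded at 2,000 per well and pre-incubated 5 hr.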
The nature of experiment [13]: Caspase-3/7 induction in CHO-K1 cells by small molecules, qHTS cell viability counter screen (AID 1346979). Further: nearly all actives have a fitted effect of over 35% in size. Further: potency means the concentration at half of the fitted maximal effect. In short, it runs like this: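 Following a 5hr settling period, CHO-K1 cells at 1,500 per well received DMSO-dissolved compounds. Cell viability was quantified 16hr later by CellTiter-Fluor fluorescence, measured after 1hr with reagent at 37C.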
Experiment [14] can be described thus: Caspase-3/7 induction in CHO-K1 cells by small molecules, qHTS assay (AID 1346980). Further: nearly all actives have a fitted effect of over 15% in size. In short, it runs like this:
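Luminescent Caspase-Glo 3/7 read (30min, room temperature) quantified apoptosis induction. Cells were wild-type CHO-K1, treated with compound for 17hr at 37 C and 5% CO2.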

The nature of experiment [15]: Caspase-3/7 induction in HepG2 cells by small molecules, qHTS cell viability counter screen (AID 1346981). Further: nearly all actives have a fitted effect of over 30% in size. Further: potency means the concentration at half of the fitted maximal effect. In short, it runs like this:
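Fluorescence read-out of live-cell protease activity (CellTiter-Fluor) after 1 hr with reagent. This was measured in the same wells as the caspase-3/7 luminescence, on HepG2 cells exposed to DMSO-dissolved compounds for 16 hr at 37 C.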

Experiment [16] concerns the target Acetylcholinesterase (Homo sapiens) (UniProt P22303). The experiment in a line: Acetylcholinesterase (AChE) small molecule antagonists: colormetric cell-based qHTS assay (AID 1347395; calls by dose curve; further: nearly all actives have a fitted effect of over 30% in size). In short, it runs like this: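 After overnight attachment at 37 C, SH-SY5Y cells get 30 min compound exposure; detection cocktail (acetylthiocholine, DTNB) then incubates 90 min at 37 C, and absorbance reflects AChE-generated thiocholine.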

The target of experiment [17] is Nuclear receptor subfamily 1 group I member 2 (Homo sapiens) (UniProt O75469). Nature of the experiment: Human pregnane X receptor (PXR) small molecule agonists, qHTS assay (AID 1346982). Further: nearly all actives have a fitted effect of over 35% in size. Further: potency means the concentration at half of the fitted maximal effect. In short, it runs like this:
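HepG2 PXR-Luc reporter line, 5% charcoal-stripped FBS; 5 hr pre-incubation, compound (DMSO) 24 hr at 37 C/5% CO2; ONE-Glo 30 min RT; luminescence read-out.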

Where “and” joins values, the source holds several entries; their conditions need not be identical. Equal entries are not always repeated. Unmarked numbers belong to inactive results. Inconclusive results are not listed. Calls of active or inactive are those of the source. Unless noted, the call rests on the fitted dose curve; in most records, active means well fitted curve in the direction sought with a large enough effect in the repeat runs; inconclusive means weak or mixed curves; inactive means no such curve, though single readings can be large; an effect the other way counts as inactive or inconclusive.

Nuclear receptor subfamily 1 group I member 2 (Homo sapiens), sequence (O75469 whole entry, looked up): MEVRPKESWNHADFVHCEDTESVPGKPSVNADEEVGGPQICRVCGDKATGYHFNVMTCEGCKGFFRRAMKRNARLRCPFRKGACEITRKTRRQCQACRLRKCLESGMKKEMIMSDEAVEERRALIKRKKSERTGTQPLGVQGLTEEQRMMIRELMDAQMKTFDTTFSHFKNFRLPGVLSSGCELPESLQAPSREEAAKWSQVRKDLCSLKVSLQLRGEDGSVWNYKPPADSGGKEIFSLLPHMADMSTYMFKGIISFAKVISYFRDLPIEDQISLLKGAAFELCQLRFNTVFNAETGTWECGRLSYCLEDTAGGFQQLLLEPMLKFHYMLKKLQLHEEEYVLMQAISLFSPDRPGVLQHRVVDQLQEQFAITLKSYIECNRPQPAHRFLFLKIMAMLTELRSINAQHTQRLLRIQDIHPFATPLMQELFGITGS
Thyrotropin-releasing hormone receptor (Homo sapiens), sequence (P34981 whole entry, looked up): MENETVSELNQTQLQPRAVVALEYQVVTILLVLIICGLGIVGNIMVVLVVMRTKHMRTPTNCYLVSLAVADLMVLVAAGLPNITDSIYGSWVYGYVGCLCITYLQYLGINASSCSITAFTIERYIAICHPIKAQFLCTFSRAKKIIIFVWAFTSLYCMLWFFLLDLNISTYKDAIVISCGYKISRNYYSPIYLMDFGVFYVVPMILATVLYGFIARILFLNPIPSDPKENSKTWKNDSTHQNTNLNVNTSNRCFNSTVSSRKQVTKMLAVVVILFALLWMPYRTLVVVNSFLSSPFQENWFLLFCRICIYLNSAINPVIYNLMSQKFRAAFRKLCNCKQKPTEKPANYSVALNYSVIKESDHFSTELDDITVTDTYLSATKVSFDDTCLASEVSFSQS
Acetylcholinesterase (Homo sapiens), sequence (P22303 whole entry, looked up): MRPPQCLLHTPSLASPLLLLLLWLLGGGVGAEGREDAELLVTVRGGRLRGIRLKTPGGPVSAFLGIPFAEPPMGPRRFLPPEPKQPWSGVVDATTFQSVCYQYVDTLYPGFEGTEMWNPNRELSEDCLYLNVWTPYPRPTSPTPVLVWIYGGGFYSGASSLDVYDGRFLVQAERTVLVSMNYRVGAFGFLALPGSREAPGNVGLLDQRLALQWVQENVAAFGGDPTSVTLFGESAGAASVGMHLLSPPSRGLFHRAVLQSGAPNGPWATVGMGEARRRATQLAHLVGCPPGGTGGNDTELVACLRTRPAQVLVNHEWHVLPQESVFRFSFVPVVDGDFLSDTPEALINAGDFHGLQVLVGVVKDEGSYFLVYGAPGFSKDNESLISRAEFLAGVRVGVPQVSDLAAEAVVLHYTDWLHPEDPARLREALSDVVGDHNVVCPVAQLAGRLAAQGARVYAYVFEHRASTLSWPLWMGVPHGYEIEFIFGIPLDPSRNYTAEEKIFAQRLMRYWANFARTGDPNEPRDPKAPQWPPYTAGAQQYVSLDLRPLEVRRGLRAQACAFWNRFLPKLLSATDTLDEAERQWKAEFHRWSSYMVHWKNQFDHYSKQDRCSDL
Progesterone receptor (Homo sapiens), sequence (P06401 whole entry, looked up): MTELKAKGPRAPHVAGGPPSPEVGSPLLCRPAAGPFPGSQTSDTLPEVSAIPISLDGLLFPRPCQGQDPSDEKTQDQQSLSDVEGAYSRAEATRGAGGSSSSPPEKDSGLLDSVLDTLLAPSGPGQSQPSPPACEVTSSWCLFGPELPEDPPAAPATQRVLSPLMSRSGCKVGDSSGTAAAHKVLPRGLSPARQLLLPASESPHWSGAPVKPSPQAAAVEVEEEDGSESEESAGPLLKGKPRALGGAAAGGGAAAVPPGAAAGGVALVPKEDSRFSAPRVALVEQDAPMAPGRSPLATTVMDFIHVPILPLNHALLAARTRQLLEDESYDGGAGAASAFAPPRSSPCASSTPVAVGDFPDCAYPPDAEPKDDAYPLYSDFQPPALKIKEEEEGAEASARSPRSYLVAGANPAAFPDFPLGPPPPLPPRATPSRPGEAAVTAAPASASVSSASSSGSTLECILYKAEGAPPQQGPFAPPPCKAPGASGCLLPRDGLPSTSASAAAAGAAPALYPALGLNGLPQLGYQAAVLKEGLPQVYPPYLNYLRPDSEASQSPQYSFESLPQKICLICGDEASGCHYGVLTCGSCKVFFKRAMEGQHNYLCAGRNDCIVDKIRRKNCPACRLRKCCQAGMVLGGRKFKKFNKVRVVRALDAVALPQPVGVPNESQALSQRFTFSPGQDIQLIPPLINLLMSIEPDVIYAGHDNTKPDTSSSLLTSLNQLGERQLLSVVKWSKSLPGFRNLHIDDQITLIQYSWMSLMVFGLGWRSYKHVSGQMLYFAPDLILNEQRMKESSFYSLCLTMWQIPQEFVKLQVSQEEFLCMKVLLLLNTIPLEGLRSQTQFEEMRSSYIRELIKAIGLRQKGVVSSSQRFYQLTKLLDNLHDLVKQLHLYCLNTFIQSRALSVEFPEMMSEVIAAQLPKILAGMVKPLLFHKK

Consider `O=C(O)C(O)C(O)C(=O)O` (stereo not drawn), for which the Potency entry in experiment [1], in experiment [2], in [3], in [4], in experiment [5] and in experiment [6] was “inactive” each time. The Potency entry in experiment [7], in [9], in experiment [11], in experiment [12], in experiment [13] and in [14] was “inactive” throughout. Besides, the Potency entry in experiment [15] and in [16] was “inactive” throughout. For the same compound, the result in experiment [8] and in [10] was inactive.

For `CN(C)C(=O)Nc1cccc(OC(=O)NC(C)(C)C)c1`, the Potency result in experiment [1], in experiment [2], in experiment [3], in [4], in [5] and in experiment [6] was “inactive” each time. The Potency result in experiment [7], in [9], in experiment [11], in experiment [12], in experiment [13] and in [14] was “inactive” each time. The Potency entry in experiment [15] and in experiment [16] was “inactive” each time. Also, the result in experiment [8] and in experiment [10] was inactive.

Turning to `OCC1CO1` (stereo not drawn), the Potency result in experiment [1], in experiment [2], in experiment [3], in experiment [4], in experiment [5] and in [6] was “inactive” each time. Moreover, the Potency result in [7], in experiment [11], in [12], in experiment [13], in [14] and in [15] was “inactive” in each case. Further, the Potency result in [17] and in experiment [16] was “inactive” throughout. Further, the compound was classed as inactive in experiment [8].

On to `COP(=O)(OC)OC(Br)C(Cl)(Cl)Br` (stereo not drawn), for which the Potency entry in [1], in experiment [2], in experiment [3], in experiment [4], in experiment [5] and in experiment [6] was “inactive” throughout. In addition, the Potency result in experiment [7], in experiment [9], in experiment [11], in experiment [12], in experiment [14] and in experiment [15] was “inactive” throughout. Moreover, the outcome in [10] was inactive. For the same compound, the Potency in experiment [13] and in experiment [17] was 61.2 µM (active) in each case.

As to `O=C1c2ccccc2C(=O)N1SC(Cl)(Cl)Cl`, the Potency result in experiment [1], in experiment [2], in experiment [3], in [4], in experiment [5] and in experiment [7] was “inactive” in each case. Moreover, the Potency entry in [12], in experiment [14] and in experiment [16] was “inactive” throughout. Further, the compound was classed as inactive in [8] and in experiment [10]. The Potency was 33.3 µM (active) in [9]; 39.8 µM (active) and 17.2 µM (active) in experiment [11]; 4.27 µM (active) and 5.45 µM (active) in [13]; 24.3 µM (active) in experiment [15]; 6.03 µM (active) in [17].

On to `O=C(O)COc1cc(Cl)c(Cl)cc1Cl`, for which the Potency entry in experiment [1], in experiment [2], in [3], in experiment [4], in [6] and in [7] was “inactive” in each case. For the same compound, the Potency entry in [11], in [12], in experiment [13], in experiment [14], in experiment [15] and in [17] was “inactive” in each case. The Potency entry in experiment [16] was “inactive”.

In the case of `C#CC(O)(C=CCl)CC` (stereo not drawn), the Potency entry in experiment [1], in experiment [2], in experiment [3], in experiment [4], in experiment [5] and in [6] was “inactive” each time. The Potency result in [7], in [11], in [12], in experiment [13], in experiment [14] and in experiment [15] was “inactive” in each case. Moreover, the Potency entry in experiment [17] and in [16] was “inactive” in each case.

As to `C[Si](Cn1cncn1)(c1ccc(F)cc1)c1ccc(F)cc1`, the Potency entry in [1], in experiment [2], in experiment [4], in experiment [6], in [7] and in [9] was “inactive” throughout. Further, the Potency entry in [12], in experiment [14] and in experiment [16] was “inactive” each time. For the same compound, the Potency is 15.4 µM (active) in experiment [3]; 31.6 µM (active) and 15.4 µM (active) in experiment [17]. For the same compound, the compound was called inactive in experiment [8] and in experiment [10].

As to `CCCCOC(=O)CCC(=O)OCCCC`, the Potency entry in experiment [1], in experiment [2], in experiment [3], in experiment [4], in experiment [5] and in [6] was “inactive” in each case. Moreover, the Potency result in [7], in experiment [9], in [11], in [12], in [13] and in [14] was “inactive” in each case. For the same compound, the Potency entry in experiment [15] and in experiment [16] was “inactive” throughout. Further, the compound was called inactive in experiment [10].
